Rows were chosen to be rich in hits. Some 21% of all compounds tested hit in one or more screens of this group.
SARS PLpro yeast = qHTS of Yeast-based Assay for SARS-CoV PLP; S. cerevisiae expressing SARS-CoV PLpro, growth rescue; Potency, µM (series often up to 32.9 µM), usual class: activators; 330,000 tested, 0.19% active; AID 485353, 2010; calls by dose curve; also: nearly all actives have a fitted effect of over 55% in size
Cycloheximide cs = Cycloheximide Counterscreen for Small Molecule Inhibitors of Shiga Toxin. 300,000 tested, 12% active. max response, %. cell reporter, cycloheximide protein synthesis inhibition counterscreen. AID 2314, 2010; in the data active = max response mostly above about 13%, no sharp cut-off; inactive = mostly below about 14%; also: read at 38.3 µM for the half of the compounds with a filed dose
Pf growth 96h = Primary qHTS for delayed death inhibitors of the malarial parasite plastid, 96 hour incubation; P. falciparum luciferase reporter growth, 96 h; Potency, µM (titrated, usually from 28.7 µM), hits mostly inhibitors; 320,000 tested, 6.9% active
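Parasite growth measured via integrated firefly luciferase reporter in P. falciparum. Infected erythrocytes at 2% hematocrit, 0.05% parasitemia final were treated 96 hours at 37 C under 5% CO2, and luminescence was read.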
NS1 inh = qHTS Assay for Inhibitors of Influenza NS1 Protein Function | Potency, µM (series often up to 46.1 µM) | 270,000 tested, 0.4% active; calls by dose curve; also: actives are rising curves; nearly all actives have a fitted effect of over 50% in size
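Read-out: OD600 growth recovery of NS1-expressing budding yeast. Cells grown overnight at 30C in -URA glucose medium, washed, resuspended and diluted 1:100 in 2% galactose assay medium, pH 6.0. Same strain lacking NS1 served as positive control.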
Shiga inhibitor = A qHTS for Small Molecule Inhibitors of Shiga Toxin; inhibition, % at 38.7 µM; 290,000 tested, 9.2% active; Vero cells, Shiga toxin protein synthesis inhibition reporter; in the data active = inhibition mostly above about 28%, no sharp cut-off; inactive = mostly below about 43%
Pf growth 48h = Primary qHTS for delayed death inhibitors of the malarial parasite plastid, 48 hour incubation | Potency, µM (highest dose often 28.7 µM), usual class: inhibitors | P. falciparum luciferase growth in erythrocytes, 48 h | 310,000 tested, 5.9% active | AID 504832, 2011
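Parasite viability was followed by luminescence of a genomically integrated firefly luciferase. Cultures held 0.1% parasitemia at 2% hematocrit (final), incubated under 5% CO2 at 37 C.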
Numbers stand for hits; n = inactive; u = inconclusive; x = not tested or not shown; [ ] = remark or other dose. Unless noted, calls follow the shape of the dose curve; as a rule, active = well fitted inhibition curve with a large enough effect; inconclusive = small, poorly fitted or top-dose-only effect, or another doubt; inactive = no such curve, though single readings can be large or run the other way.

SMILES	SARS PLpro yeast	Cycloheximide cs	Pf growth 96h	NS1 inh	Shiga inhibitor	Pf growth 48h
C=CCOc1ccc(C2NC(=S)NC3=C2CCc2ccccc23)cc1 (configuration not stated)	n	25	u	n	n	u
COc1ccc(C(=O)OCc2ccccc2F)cc1S(=O)(=O)N1CCCC1	n	x	13µM	x	x	9.3µM
Cc1ccccc1CSCC(=O)NC1CCCC1	n	n	x	n	n	n
CCOc1ccc(/C=N/NC(=O)C(=O)N2CCCCCC2)c2ccccc12	n	n	u	n	n	u
CCOc1ccc(-n2ccn(CC(=O)NCCc3ccccc3)c(=O)c2=O)cc1	n	x	n	x	x	n
COc1cc(C#N)c(NC(=O)CN2CCN(CCO)CC2)cc1OC	n	n	n	n	n	n
Cc1ccc(C)c(N(Cc2cc3ccc(C)cc3[nH]c2=O)C(=O)c2ccco2)c1	n	n	7.38µM	n	n	u
Cc1nc2c(C)cccn2c1/C(O)=C1\C(=O)C(=O)N(CCN2CCOCC2)C1c1cccs1 (configuration not stated)	n	n	n	n	n	n
CCN(CC)c1nc(C)nc2c1cnn2CCc1ccccc1	n	49.2	x	n	172.7	n
Cc1ccc(CNC(=O)CN2CCN(c3ccc(F)cc3)CC2)cc1	n	n	n	n	n	n
O=C(Nc1ccc(C2=NCCN2)cc1)c1ccc(C(=O)Nc2ccc(C3=NCCN3)cc2)c(Cl)c1	n	n	u	n	n	0.522µM
c1cnn(Cc2cnc(N3CCOCC3)s2)c1	n	n	n	n	n	n
O=C(CCNC(=O)C1CCN(S(=O)(=O)c2ccccc2)CC1)NCc1cccc(C(F)(F)F)c1	n	n	n	n	n	n
COc1ccc(Cl)cc1-c1n[nH]c(=S)n1C	n	n	u	n	n	x
Cc1ccc2nc(N3CCN(C=O)CC3)nc(-c3ccccc3)c2c1	n	n	u	n	n	u
COCCN1C(=O)C(=O)/C(=C(/O)c2ccc(C)cc2)C1c1ccccn1 (configuration not stated)	n	n	3.29µM	n	n	n
COc1cc(N/N=C(\C)c2ccc(N)cc2)nc(-c2ccccc2)n1	n	n	u	x	n	n
Nc1nc(SCc2ccccc2)ns1	n	17.3	x	n	35.4	n
O=C(NC(c1ccccc1)C(Cl)Cl)c1ccccc1 (configuration not stated)	n	n	2.62µM	n	n	n
CN(Cc1ccccc1Br)C(=O)CN1C(=O)NC2(CCCCCC2)C1=O	n	x	u	x	x	u
Cc1cccc(C)c1-n1c(C)cc(/C=N/NC(N)=S)c1C	10µM	n	u	n	n	x
CN1C(=O)C2C(c3ccc(N(C)C)cc3)NN(Cc3ccccc3)C2C1=O (configuration not stated)	n	n	n[1.15 µM]	n	n	n
O=C(/C(Cl)=C/Nc1ccc(Br)cn1)C(F)(F)F	n	16	n	x	n	n
CC1=C(/C=C/C(C)=N\NC(=O)c2ccncc2)C(C)(C)CCC1	n	13	n	n	n	13µM
Cn1nc(C(C)(C)C)cc1C(=O)NNC(=O)c1ccccc1Cl	n	n	n	n	n	n
SMILES	SARS PLpro yeast	Cycloheximide cs	Pf growth 96h	NS1 inh	Shiga inhibitor	Pf growth 48h
O=C(NCc1cccnc1)Nc1cccc(Cl)c1	n	n	u	n	n	n
C/C(=N\NC(N)=S)C1=CCC2C3CC[C@H]4CC(O)CC[C@]4(C)C3CC[C@]12C (some centres not stated)	n	n	12µM	n	n	x
FCCCOc1ccc(-c2nccc(-c3ccc(F)cc3)n2)cc1	n	n	n	n	n	n
Cc1cc(NC(=O)/C=C/c2cccc(F)c2)n(-c2nc3ccccc3[nH]2)n1	n	n	n	n	n	n
CCc1ccc(CN(C)CC(=O)Nc2ccc3c(c2)CCC3)cc1	n	n	n	x	n	n
CSc1ncc(-c2ccc(Cl)cc2)[nH]1	n	45.4	n	n	75.8	n
CCC(c1nnnn1Cc1cccs1)N1CCN(c2nc3ccccc3s2)CC1 (configuration not stated)	n	n	u	n	n	9.3µM
Cc1ccc(Oc2ccc(NC(=O)Cn3ccsc3=N)cc2)cc1	n	n	x	n	n	10µM
O=C(CN1C(=O)/C(=C\c2cccc(Cl)c2)Oc2ccccc21)N1CCN(c2ccccn2)CC1	n	n	9.3µM	x	n	n
CCOC(=O)c1cnc2c(C(=O)OC)cccc2c1NCc1cccnc1	n	n	n	n	n	n
CCn1c(-c2cc(Br)ccc2O)n[nH]c1=S	x	x	x	n	x	x
CCCc1nnc(NC(=O)c2cn(CC)c3cc(N4CCN(C)CC4)c(F)cc3c2=O)s1	n	n	1.17µM	n	n	0.37µM
COc1ccc(OCC(=O)Nc2cccc(C(=O)Nc3ccccc3C(=O)O)c2)cc1	n	n	n	n	n	n
CC1=NN(c2nc3ccccc3[nH]2)C(=O)C1Cc1ccccc1 (configuration not stated)	n	n	4.15µM	n	n	2.62µM
CC1=C(C(=O)OCc2ccccc2)C(c2cccnc2)c2c(n(C)c(=O)n(C)c2=O)N1 (configuration not stated)	n	n	n	n	n	u
COCCNC(=S)NNc1ccccc1[N+](=O)[O-]	n	n	n	n	n	n
CC[N+](CC)(CC)CCOc1cccc(OCC[N+](CC)(CC)CC)c1OCC[N+](CC)(CC)CC	x	x	n	n	x	n
Cc1[nH]c2ccccc2c1/C=N/NC(=O)c1ccccc1	n	42	n	n	51	n
COc1ccc(/C=C/CN2CCC(n3nccc3NC(=O)C3CCCC3)CC2)cc1	n	n	n	n	n	u
O=C(Nc1ccccc1N1CCCCC1)c1ccc(-c2ccc(Cl)cc2)o1	n	n	u	n	n	u
Cn1cc(S(=O)(=O)N2CCc3ccccc32)cc1C(=O)NC(C)(C)C	n	n	n	n	n	u
CCC(C)N(C(=O)Cn1c(=O)cnc2ccccc21)C1CCS(=O)(=O)C1 (configuration not stated)	n	x	n	x	x	n
CCCCCC[C@@H]([C@@H](C)O)n1cnc2c(N)ncnc21	x	x	x	n	x	x
COC(=O)C1CCN(C(=O)c2oc3c(Cl)cc(C)cc3c2C)CC1	n	47	n	n	76	n
COc1ccc(N(CC(=O)NC2CCCCCC2)S(=O)(=O)c2ccccc2)cc1Cl	n	n	u	n	n	u
SMILES	SARS PLpro yeast	Cycloheximide cs	Pf growth 96h	NS1 inh	Shiga inhibitor	Pf growth 48h
CCOc1cc(C(=S)N2CCCCC2)ccc1OCC(=O)NCc1ccccc1	n	n	3.7µM	n	n	x
CCc1ccc(-c2nc(CS(=O)CC(=O)NCCCN3CCOCC3)c(C)o2)cc1 (configuration not stated)	n	n	7.4µM	n	n	n
O=C(O)CCCN=Cc1c(O)c2ccccc2oc1=O	n	n	10µM	x	n	n
O=C(CN1C(=O)NC2(CCCCCC2)C1=O)c1ccc(Cl)cc1	n	x	n	x	x	u
COc1ccc(/C=C/C(=O)NCC(=O)N/N=C/c2cccs2)cc1	u	n	n	n	n	n
CC1CC(=O)Nc2ccccc2N1C(=O)CSc1ncnc2sccc12 (configuration not stated)	n	x	u	x	x	u
CCN(CC)S(=O)(=O)c1ccc(N2CCCC2)c(C(=O)OCC(=O)/C(C#N)=C(\C)N)c1	n	n	n	n	n	9.3µM
Oc1ccc2ccccc2c1CN(Cc1c(O)ccc2ccccc12)C1CCCCC1	x	x	x	n	x	x
